Test [1] can be described thus: anti-His antibody binders, primary screen, artefact control for SMM control protein annotation, biochemical, small-molecule microarray, 635 nm fluorescence (AID 1128).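 Note: score merges feature fluorescence with signal-to-noise for each printed compound spot.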 As to conditions: anti-His Alexa647 antibody binding, higher = more signal.
Test [2] concerns Human papillomavirus type 1a E7 protein (residues 1-88). Kind of test: HPV1a E7 small-molecule binders, primary screen, biochemical, small-molecule microarray, residues 1-88, 635 nm (AID 1129). Conditions: small-molecule microarray binding, fluorescence 635 nm; higher = more signal.
Test [3] addresses Focal adhesion kinase 1 (Homo sapiens) (UniProt Q05397). Description: small-molecule microarray binders of FAK, primary screen, biochemical, 635/667 nm fluorescence, BSA, DTT (AID 1130).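 Note: composite of spot emission at 667 nm and signal to noise over triplicate slides.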 As to conditions: PTK2 binding, 635 nm fluorescence, higher = more signal.
The test system of test [4] is Fibrinogen (Alexa647-labelled). Description: fibrinogen binders on compound microarrays, profiling panel, artefact control for SMM control-protein annotation, biochemical, small-molecule microarray, 635/667 nm fluorescence (AID 1131).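 Note: z-score merges 667 nm fluorescence with per-spot signal-to-noise over triplicate slides.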 As to conditions: fibrinogen-A647 binding fluorescence, higher = more signal.
The target in test [5] is Follistatin (Homo sapiens) (UniProt P19883). Kind of test: follistatin binders on small-molecule microarrays, primary screen, biochemical, small-molecule microarray, 635/667 nm fluorescence (AID 1132). Conditions: FST binding, 635 nm fluorescence, higher = more signal.
For test [6], the target named is Fibroblast growth factor 2 (Homo sapiens) (UniProt P09038). Description: FGF2 binders on small-molecule microarrays, primary screen, biochemical, small-molecule microarray, 635/667 nm fluorescence (AID 1133). Conditions: small-molecule microarray binding, FGF2, fluorescence 635/667; higher = more signal.
A short description of test [7]: mitochondrial membrane potential change in A549 cells, profiling panel, cell-based, JC-1 fluorescence, basal, 24 h, 100 nL (AID 1138).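 Note: A549 lung adenocarcinoma cells under basal conditions with no added stimulus; test concentration not given here.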 As to conditions: higher = more signal.
A further test relates to Lefty1. Kind of test: Lefty1 binders on small-molecule microarrays, primary screen, biochemical, small-molecule microarray, 635/667 nm fluorescence (AID 1139). As to conditions: small-molecule microarray binding, fluorescence 635/667; higher = more signal.
Test [8] concerns wheat germ agglutinin (Triticum aestivum), Alexa647-labelled. Description: wheat germ agglutinin binders on compound microarrays, profiling panel, artefact control for SMM control-protein annotation, biochemical, small-molecule microarray, 635/667 nm fluorescence (AID 1140).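 Note: score merges 667 nm feature emission with signal to noise over triplicate slides.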 Conditions: WGA-A647 binding, 635 nm fluorescence, higher = more signal.
Test [9] concerns the target Luciferin 4-monooxygenase (Photinus pyralis) (UniProt P08659). Description: firefly luciferase enzyme inhibitors, primary screen, biochemical, luminescence, purified enzyme, 2006 set (AID 1141).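 Note: cell-free assay with purified firefly luciferase at 100 ng per well in PBS; test concentration not given here.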 Conditions: SteadyGlo luminescence, 30 min, higher = more signal, called active from +8 up or from −8 down.
Test [10] concerns Wnt5a (protein binding on small-molecule microarray). Description: Wnt5a binders on small-molecule microarray, primary screen, biophysical, 635/667 nm fluorescence (AID 1142).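 Note: fluorescence read at 667 nm with signal to noise per printed feature.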 Conditions: 635 nm fluorescence, higher = more signal.
Test [11] can be described thus: cell viability in Huh7 cells, primary screen, cytotoxicity control for HCV replication inhibitor project, CellTiter-Glo luminescence, basal, 48 h (AID 1143).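 Note: Huh7 hepatoma cells carrying a hepatitis C replication reporter with no stimulus; test concentration not given here.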 As to conditions: Huh7 HCV replicon, higher = more signal, called active from +8 up or from −8 down.
A short description of test [12]: P. aeruginosa biofilm formation inhibitors, primary screen, PAO1 strain, BacTiter-Glo luminescence, LB-PBS (AID 1144). As to conditions: 12 h, higher = more signal.
Test [13] is described as follows: CREB reporter modulators without forskolin, primary screen, cell-based, PC12, CRE-LacZ reporter, unstimulated (AID 1145). As to conditions: no forskolin, luminescence, 4.5 h, higher = more signal, called active from +8 up or from −8 down.
Test [14] is described as follows: CREB reporter modulators under forskolin, primary screen, cell-based, PC12, CRE-LacZ reporter, forskolin-stimulated (AID 1146).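 Note: PC12 cells with 6xCRE LacZ reporter stimulated by forskolin 10 µM; beta-galactosidase reporter signal reflecting CREB driven transcription.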 Conditions: luminescence, 4.5 h, higher = more signal, called active from +8 up or from −8 down.
Test [15] concerns the target Streptavidin (Streptomyces avidinii) (UniProt P22629). Description: streptavidin binders on small-molecule microarray, primary screen, artefact control for SMM compound annotation, biophysical, 635/667 nm fluorescence (AID 1147).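 Note: signal reflects streptavidin binding to arrayed compounds as a control protein.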 Conditions: streptavidin binding, higher = more signal.
Test [16] can be described thus: small-molecule binders of probe aInhba, primary screen, biochemical, small-molecule microarray, 635/667 nm fluorescence (AID 1148).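 Note: score merges 667nm spot fluorescence with signal-to-noise for antibody binding to printed compounds.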 Conditions: higher = more signal.
The target of test [17] is Torsin-1A (Homo sapiens) (UniProt O14656). Description: torsin A binders from cell lysate, primary screen, small-molecule microarray, wild-type, 635/667 nm (AID 1149). Conditions: COS7 hTOR1A-WT lysate, 635 nm fluorescence, higher = more signal.
Test [18] has the same target. Kind of test: small-molecule binders of mutant TOR1A in lysate, primary screen, cell lysate, small-molecule microarray, COS7 lysate, 635/667 nm fluorescence (AID 1150).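 Note: score pools 667 nm emission and signal to noise measuring lysate protein binding.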 Conditions: COS7 hTOR1A mutant lysate, 635 nm fluorescence, higher = more signal.
Test [19] has as its system Sonic hedgehog protein (Shh). Description: small-molecule binders of Shh protein, primary screen, biochemical, small-molecule microarray, 635/667 nm fluorescence (AID 1151).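 Note: Shh protein binding to compounds spotted on small-molecule microarray slides; score combines spot fluorescence intensity with signal-to-noise across triplicate slides.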 As to conditions: small-molecule microarray binding, 635 nm fluorescence; higher = more signal.

Several values for one entry are separate records, joined by “and”; a condition that tells them apart may be missing. Equal entries are not always repeated. Activity calls are given as the source filed them. Unless noted, the rule behind the calls is not given here.

Sequence of Streptavidin (Streptomyces avidinii) (P22629 whole entry, looked up): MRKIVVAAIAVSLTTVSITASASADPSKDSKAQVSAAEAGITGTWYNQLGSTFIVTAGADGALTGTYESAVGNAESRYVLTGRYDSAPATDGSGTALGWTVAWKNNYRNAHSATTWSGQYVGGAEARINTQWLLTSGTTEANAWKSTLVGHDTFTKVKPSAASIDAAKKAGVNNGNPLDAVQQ
Sequence of Torsin-1A (Homo sapiens) (O14656 whole entry, looked up): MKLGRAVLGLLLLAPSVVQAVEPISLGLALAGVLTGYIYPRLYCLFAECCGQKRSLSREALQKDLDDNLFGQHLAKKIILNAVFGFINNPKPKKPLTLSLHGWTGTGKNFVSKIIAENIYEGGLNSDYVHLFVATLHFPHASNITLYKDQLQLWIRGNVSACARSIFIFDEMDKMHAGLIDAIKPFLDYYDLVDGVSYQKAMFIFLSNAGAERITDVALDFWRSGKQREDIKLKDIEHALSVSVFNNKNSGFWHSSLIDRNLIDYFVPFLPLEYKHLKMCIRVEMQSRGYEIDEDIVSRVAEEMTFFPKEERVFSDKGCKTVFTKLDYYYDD
Sequence of Luciferin 4-monooxygenase (Photinus pyralis) (P08659 whole entry, looked up): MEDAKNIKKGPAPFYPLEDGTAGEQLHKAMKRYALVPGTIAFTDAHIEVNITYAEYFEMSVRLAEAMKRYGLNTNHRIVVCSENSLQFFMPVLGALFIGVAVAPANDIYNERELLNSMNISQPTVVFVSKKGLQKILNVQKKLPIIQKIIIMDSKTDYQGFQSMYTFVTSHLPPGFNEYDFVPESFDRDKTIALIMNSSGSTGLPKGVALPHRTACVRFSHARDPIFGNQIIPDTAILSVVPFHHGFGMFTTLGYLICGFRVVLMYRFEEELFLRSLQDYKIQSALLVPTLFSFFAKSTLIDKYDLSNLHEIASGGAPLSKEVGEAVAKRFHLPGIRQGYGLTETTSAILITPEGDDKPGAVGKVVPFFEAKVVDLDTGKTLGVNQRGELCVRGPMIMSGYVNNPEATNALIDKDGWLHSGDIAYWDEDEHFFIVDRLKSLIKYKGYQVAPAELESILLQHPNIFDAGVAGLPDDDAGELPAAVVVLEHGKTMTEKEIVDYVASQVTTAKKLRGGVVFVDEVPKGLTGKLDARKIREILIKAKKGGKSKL
Sequence of Follistatin (Homo sapiens) (P19883 whole entry, looked up): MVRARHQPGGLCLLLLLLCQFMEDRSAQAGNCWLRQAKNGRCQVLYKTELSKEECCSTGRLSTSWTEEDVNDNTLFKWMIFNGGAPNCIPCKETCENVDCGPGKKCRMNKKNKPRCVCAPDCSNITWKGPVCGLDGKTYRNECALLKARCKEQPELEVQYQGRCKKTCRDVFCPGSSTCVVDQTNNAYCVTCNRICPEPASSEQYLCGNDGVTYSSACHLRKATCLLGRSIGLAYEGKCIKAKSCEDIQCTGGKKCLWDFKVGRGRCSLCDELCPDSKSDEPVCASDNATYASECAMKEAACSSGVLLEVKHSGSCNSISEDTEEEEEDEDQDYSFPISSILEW
Sequence of Focal adhesion kinase 1 (Homo sapiens) (Q05397 whole entry, looked up): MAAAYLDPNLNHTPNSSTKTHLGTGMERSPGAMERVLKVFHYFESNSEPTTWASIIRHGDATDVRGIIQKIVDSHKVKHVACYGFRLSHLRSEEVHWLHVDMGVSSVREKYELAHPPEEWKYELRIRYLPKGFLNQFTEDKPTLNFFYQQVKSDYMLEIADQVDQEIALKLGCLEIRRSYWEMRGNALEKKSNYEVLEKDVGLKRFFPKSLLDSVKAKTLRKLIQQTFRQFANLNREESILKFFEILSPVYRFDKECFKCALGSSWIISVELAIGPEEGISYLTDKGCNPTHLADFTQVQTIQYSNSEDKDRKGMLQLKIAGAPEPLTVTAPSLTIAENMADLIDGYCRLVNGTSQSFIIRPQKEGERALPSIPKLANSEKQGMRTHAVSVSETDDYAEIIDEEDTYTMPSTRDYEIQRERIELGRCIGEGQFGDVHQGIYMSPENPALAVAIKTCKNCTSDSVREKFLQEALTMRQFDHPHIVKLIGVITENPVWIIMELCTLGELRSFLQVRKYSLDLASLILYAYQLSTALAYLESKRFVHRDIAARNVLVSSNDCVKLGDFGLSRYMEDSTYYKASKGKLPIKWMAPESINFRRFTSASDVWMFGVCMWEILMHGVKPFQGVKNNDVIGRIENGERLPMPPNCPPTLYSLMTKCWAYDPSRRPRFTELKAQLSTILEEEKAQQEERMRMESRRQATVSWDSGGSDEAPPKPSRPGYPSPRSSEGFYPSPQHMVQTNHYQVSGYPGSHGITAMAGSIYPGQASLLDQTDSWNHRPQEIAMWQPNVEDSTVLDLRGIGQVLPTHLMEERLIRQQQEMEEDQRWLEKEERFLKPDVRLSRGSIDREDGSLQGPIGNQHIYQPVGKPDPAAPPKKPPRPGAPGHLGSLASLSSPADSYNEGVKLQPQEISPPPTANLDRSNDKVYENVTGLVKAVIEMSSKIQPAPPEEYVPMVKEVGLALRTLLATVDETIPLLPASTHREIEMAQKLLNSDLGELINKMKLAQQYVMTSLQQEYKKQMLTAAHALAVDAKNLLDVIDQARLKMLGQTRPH
Sequence of Fibroblast growth factor 2 (Homo sapiens) (P09038 whole entry, looked up): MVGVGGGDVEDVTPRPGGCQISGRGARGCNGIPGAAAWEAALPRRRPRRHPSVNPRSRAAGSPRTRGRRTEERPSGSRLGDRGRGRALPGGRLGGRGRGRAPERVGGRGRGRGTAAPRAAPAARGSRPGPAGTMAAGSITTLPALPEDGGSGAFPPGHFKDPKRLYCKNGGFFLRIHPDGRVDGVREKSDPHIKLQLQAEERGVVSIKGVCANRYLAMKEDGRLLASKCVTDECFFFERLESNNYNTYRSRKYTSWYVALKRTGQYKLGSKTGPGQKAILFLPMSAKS

As to `COC(=O)[C@@]1(Cc2ccc(OC)cc2)[C@H]2c3cc(C(=O)N(C)C)n(Cc4ccc(O)c(OC)c4)c3C[C@H]2CN1C(=O)c1ccccc1`, the composite z-score in test [1] is 1.8 and 2.3; in [2], 1.24 and 1.21; in test [3], 0.529 and 0.379; in test [4], 0.0218 and 0.962; in test [5], 0.231 and 0.715; in test [6], -0.913 and -0.134. Also, the composite z-score in the test on Lefty1 is -0.268 and -0.542; in test [8] it was 1.39 and 0.989; in test [10] it was 0.0905 and 0.294; in test [15] it was 1.09 and 0.758; in test [16], 0.293 and 0.714; with Torsin-1A (Homo sapiens) [17], 0.934 and 0.0765. For the same compound, the composite z-score in the test with Torsin-1A (Homo sapiens) [18] was 0.692 and 0.318; in [19], 1.02 and -0.291. Besides, the z-score in test [7] was 1.73 and 1.22; in [9] it was 1.75 (inactive) and 1.08 (inactive); in test [11] it was -1.03 (inactive) and -2.86 (inactive); in test [12] it was 0.209 (inactive) and 0.769 (inactive); in test [13], 0.583 (inactive) and 0.197 (inactive); in test [14], 0.217 (inactive) and -0.742 (inactive).

On to `C=C(C)C(=O)OC[C@@H]1CN2[C@@H](CC[C@@H](C)[C@@H]2c2ccc(Br)cc2)C(=O)O1`, for which the composite z-score was -0.0452 in [1]; 0.818 in test [2]; 0.213 in test [3]; 0.762 in test [4]; 0.55 in test [5]; 0.854 in [6]. In addition, the composite z-score in the test with Lefty1 was 0.966; in test [8], 0.146; in test [10], -0.0892; in [15], -0.222; in test [16], -0.0895; with Torsin-1A (Homo sapiens) [17] it was 0.457. Moreover, the composite z-score in the test with Torsin-1A (Homo sapiens) [18] is 0.231; in test [19] it was 0.605. For the same compound, the z-score was 1.77 in test [7]; -0.721 (inactive) in [9]; -0.0082 (inactive) in [11]; -1.58 (inactive) in test [12]; 1.54 (inactive) in test [13]; 0.11 (inactive) in test [14].

Consider `C[N+](C)(C)CCCCCCNC(=O)[C@H]1C[C@H]2C(=O)N[C@@H](CCCC[N+](C)(C)C)C(=O)N2[C@H]1c1ccc(O)cc1`, for which the composite z-score in test [1] was -0.389 and 0.368; in [2], -0.558 and -0.643; in test [3], -0.391 and -0.0304; in test [4], -0.112 and -0.705; in test [5] it was 1.13 and 1.16; in test [6], 1.52 and 0.18. The composite z-score in the test on Lefty1 was 1.56 and 0.452; in test [8], 0.618 and -0.277; in [10] it was 0.0916 and 0.169; in [15], -0.52 and -0.486; in test [16] it was -0.131 and -0.0313; in the test with Torsin-1A (Homo sapiens) [17], -0.0883 and -0.172. In addition, the composite z-score in the test with Torsin-1A (Homo sapiens) [18] was 0.0293 and -0.103; in test [19], 1.14 and 1.93. The z-score in test [7] is -1.08 and -0.207; in test [9], 1.03 (inactive) and 0.485 (inactive); in test [11] it was -2.26 (inactive) and 0.0462 (inactive); in [12], -0.978 (inactive) and -0.491 (inactive); in test [13], -1.22 (inactive) and 0.423 (inactive); in test [14], 0.188 (inactive) and -0.798 (inactive).

For `COC(=O)[C@@]1(Cc2ccc(F)cc2)[C@H]2c3cc(C(=O)N4CCCC4)n(Cc4c(CO)[nH]cc(C)c4=O)c3C[C@H]2CN1C(=O)c1ccccc1`, the composite z-score in test [1] was 2.37 and 2.39; in test [2], 0.709 and 1.18; in test [3], 1.1 and 1.41; in [4], 1.01 and -0.216; in test [5], 0.529 and 0.121; in test [6], -0.351 and -0.789. Besides, the composite z-score in the test on Lefty1 was -0.212 and -1.02; in test [8] it was 1.16 and 0.234; in [10], 2.18 and 0.117; in test [15] it was 0.418 and -0.248; in [16], 1.24 and 0.131; with Torsin-1A (Homo sapiens) [17], 0.113 and -0.501. Also, the composite z-score in the test with Torsin-1A (Homo sapiens) [18] was 0.797 and 0.232; in test [19], -0.552 and -0.661. Also, the z-score in test [7] was 0.395 and 0.404; in [9], 2.01 (inactive) and 1.01 (inactive); in [11] it was -1.28 (inactive) and -0.88 (inactive); in [12], -0.0556 (inactive) and 0.0252 (inactive); in test [13], 0.762 (inactive) and 0.962 (inactive); in test [14] it was 3.71 (inactive) and 3.05 (inactive).

On to `C[C@@H]1CC[C@H]2C(=O)NC[C@@H](O)CN2[C@H]1c1ccc(Br)cc1`, for which the composite z-score in test [1] is -0.035 and -0.372; in test [2], -0.165 and -0.298; in test [3], 0.0377 and -0.438; in [4] it was -0.0102 and 0.0552; in test [5] it was -0.175 and -0.142; in [6], 0.0825 and 0.314. In addition, the composite z-score is 0.396 and 0.0488 in the test with Lefty1; -0.2 and -0.0411 in test [8]; -0.0755 and 0.0111 in [10]; -0.161 and -0.289 in test [15]; -0.0762 and -0.128 in test [16]; 0.0335 and 0.266 in the test with Torsin-1A (Homo sapiens) [17]. Besides, the composite z-score with Torsin-1A (Homo sapiens) [18] was 0.0464 and -0.352; in test [19] it was 0.264 and -0.0212. The z-score in test [7] was -0.386 and 1.68; in test [9], 0.29 (inactive) and -0.467 (inactive); in test [11], 0.3 (inactive) and 0.139 (inactive); in [12], 0.721 (inactive) and 0.543 (inactive); in [13], 0.649 (inactive) and 0.108 (inactive); in test [14] it was 0.797 (inactive) and 0.187 (inactive).

On to `C=CCN(C(=O)C(c1cccs1)N(C(=O)/C=C\C(=O)O)c1c(Cl)cccc1CO)c1ccc(OC)cc1` (stereo not given), for which the composite z-score is -1.78 and -1.48 in test [1]; -1.15 and -0.74 in [2]; -0.93 and -0.641 in test [3]; -1.13 and -0.594 in test [4]; -2.61 and -1.19 in test [5]; -2.55 and -1.44 in [6]. Moreover, the composite z-score in the test with Lefty1 was -2.98 and -2.04; in test [8], -0.55 and 0.213; in test [10] it was -0.57 and -0.644; in [15], -1.33 and -0.327; in [16], -0.336 and -0.0209; in the test with Torsin-1A (Homo sapiens) [17], -2.86 and -0.746. The composite z-score with Torsin-1A (Homo sapiens) [18] was -1.96 and -2.42; in test [19] it was -1.64 and -0.676. For the same compound, the z-score is 1.26 and 1.98 in test [7]; -1.47 (inactive) and -1.26 (inactive) in test [9]; -0.266 (inactive) and 0.28 (inactive) in test [11]; 0.894 (inactive) in test [12]; -0.895 (inactive) and -0.346 (inactive) in [13]; -0.569 (inactive) and 0.595 (inactive) in [14].

As to `CCOC(=O)[C@H](CC(C)C)NC(=O)CCC1CC(OC(=O)NCc2cccc3ccccc23)CC2(CCCC(COC(=O)NCc3ccccc3)O2)O1` (stereo not given in full), the composite z-score in [1] is 0.223; in [2], -0.439; in test [3], -0.159; in [4] it was -1.97; in test [5], -0.126; in test [6] it was -0.105. The composite z-score is 0.275 with Lefty1; -0.0551 in [8]; -0.147 in test [10]; -0.339 in test [15]; 0.0038 in test [16]; -1.07 with Torsin-1A (Homo sapiens) [17]. The composite z-score was -0.964 with Torsin-1A (Homo sapiens) [18] and -0.0293 in [19]. The z-score was 0.629 in test [7]; 0.529 (inactive) in test [9]; -0.649 (inactive) in [11]; -0.583 (inactive) in test [12]; 0.286 (inactive) in test [13]; 1.5 (inactive) in [14].
